From the OligoGym collection

Molecular target: FCHSD2
Test: pooled miR-30 sensor sort-seq; sequence = guide strand
Conditions: shRNA
Note: reference of the scale not given here.

| Sequence | sensor-assay potency score (higher = more potent) |
| --- | --- |
| TAGGAATAAACAACTTTGCAGG | -0.656 |
| TTCTGTTCTAGCTCTGCTCGGC | -0.12 |
| TAACTTTACACTTGCCTTCTGT | -0.129 |
| TATCTTCAAACTCTTCGCCTTC | -0.452 |
| TTTAGCTAAATCTTTCACTGTC | 1.33 |
| TTTAAGCTTCTCACTGTCCTTG | 0.228 |
| TAGCTTTGGAATTACACTCAGA | -0.799 |
| TTTTCTTGCAAAAACAGCTGAA | -0.0894 |
| TTATCTTCAAACTCTTCGCCTT | -0.0794 |
| TGCTTTAGCAGGTCCAACCGGG | -0.504 |
| TTCGGTATCTGCATTAAGCGAG | 0.0519 |
| TTTCTGATTCTAACTGTCGGCT | -0.5 |

Molecular target: FCRL4
Test: as above
Conditions: shRNA

| Sequence | sensor-assay potency score (higher = more potent) |
| --- | --- |
| TTATTTTGAAATTTGATCTAAA | -0.106 |
| TGTTATTTGAACTTGCTTGTGG | 0.392 |
| TTATCCTCTAGAAGTGTCCTGG | 0.145 |
| TTCTCTGTTGCATAGAACTGAA | -0.545 |
| TAGGCTGAGAGTCTGTAGCTTT | 0.173 |
| TAGAACTGAAATCCATTGCAAG | -0.914 |
| TACATCAACATACAACGACTGA | -0.697 |
| TAGACAACTGAGACATCCTTAT | -0.682 |
| TTATTTGAACTTGCTTGTGGGA | -0.64 |
| TAGAGCTGATCTTTCCAGCTGA | 0.365 |
| TATTTGAACTTGCTTGTGGGAT | -0.378 |
| TTGCATAGAACTGAAATCCATT | -0.778 |

Molecular target: FER1L6
Test: as above
Conditions: shRNA

| Sequence | sensor-assay potency score (higher = more potent) |
| --- | --- |
| TTAGTCAACAGTTTTGATCTTC | 0.643 |
| TTCTTCTGCTGTAACTAGGTGG | -0.362 |
| TAAAATGACATCTTCAGTGTTC | 0.481 |
| TTTGTCTCCATCCTGTTCGTTG | -0.562 |
| TTTTTCTGGTACAATCTCCGGG | 0.00268 |
| TTGACTATCTTTCGCAGCCTTG | -0.891 |
| TTGCTTGCACAGACCAACCAGC | -0.415 |
| TAGAGTCTCACATAGAATCTGG | -0.448 |
| TTTTCTGGTACAATCTCCGGGG | 0.181 |
| TAGCGAATCTGAAATATCGTGC | 0.395 |
| TAACTTTTTCTTCTGCTGCTGA | 0.239 |
| TTCTTCTATACTTTCTTCCAGG | -0.684 |

Molecular target: FEZ1
Test: as above
Conditions: shRNA

| Sequence | sensor-assay potency score (higher = more potent) |
| --- | --- |
| TTTATTTCAAAATTAGTCTTAA | -0.684 |
| ATGAACCATAGAAACACTGGGG | -0.474 |
| TTTAAATACATGTCGGAGGTTA | 0.312 |
